From PMC5540273 (PLoS ONE, 2017)

tested on: T1, OSR1; conditions: concentration: 1 μM,replicates: in singlicate; n = 1
T1 construct: gene OXSR1
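Note: KINOMEscan kinase panel screen.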

| SMILES | %Inh [%] |
| --- | --- |
| Cc1n[nH]c2ccc(-c3cc(OC[C@@H](N)Cc4ccccc4)cnc3-c3ccoc3)cc12.O=C(O)C(F)(F)F.O=C(O)C(F)(F)F [GSK507358] | 12 |
| CN(C)CCOc1ccc(-c2cc(-c3c[nH]nc3-c3ccccn3)ccn2)cc1 [GW835314] | 0 |
| CCn1c(-c2nonc2N)nc2c(C#CC(C)(C)O)nc(OCCN)cc21.Cl.Cl [GSK902056] | 32 |
| Nc1nc(Nc2ccccc2)cc(-c2ccc3c(N)n[nH]c3c2)n1 [GSK2225749] | 14 |
| Cc1ccc(-n2nc(C(C)(C)C)cc2NC(=O)Nc2ccc(OCCN3CCOCC3)c3ccccc23)cc1 [GW839464] | 0 |
| Cc1cc(C(=O)Nc2ccc(Oc3ccc4nc(NC(=O)C5CC5)cn4n3)cc2)nn1-c1ccccc1 | 0 |
| O=C(NCCCN1CCOC1=O)c1cnc(NCc2cc(Cl)ccc2Cl)nc1NC1CCCC1 | 0 |
| CC(C)Nc1cc(-c2ccc3c(N)n[nH]c3c2)nc(N)n1 [GSK2221681] | 0 |
| CNC(=O)c1ccccc1Sc1ccc2c(/C=C/c3ccccn3)n[nH]c2c1 | 0 |
| NC(=O)c1cc(-c2ccccc2)cc2c(C3CCNCC3)c[nH]c12 [GSK301362] | 14 |
| Cl.Cl.Nc1nc(-c2ccc3c(N)n[nH]c3c2)cc(N2CCCC(NC(=O)c3ccccc3)C2)n1 (stereo not drawn) [GSK2286775] | 0 |
| Cl.Oc1cc(-c2nc(-c3ccccc3)[nH]c2-c2ccncc2)ccc1Cl [SB-386023] | 8 |
| Cc1cc2cn[nH]c2cc1-c1cccc2c(N)c(C(N)=O)nnc12 | 48 |
| Cc1occc1-c1nc(N)c(OC[C@@H](N)Cc2c[nH]c3ccccc23)cc1-c1cc2c(C)n[nH]c2cn1 [GSK1660450] | 13 |
| C=CC(=O)Nc1cc2c(Nc3ccc(F)c(Cl)c3)ncnc2cc1OCCCN1CCOCC1 [GW781483] | 0 |

tested on: PAK1; conditions: concentration: 1 μM,replicates: in singlicate; n = 1

| SMILES | %Inh [%] |
| --- | --- |
| O=C(NCCNc1ccnc(NCc2ccc(F)cc2)n1)c1cc2ccccc2s1 [GSK1379944] | 15 |
| Cl.Cl.NC[C@H](CC1CCCCC1)NC(=O)c1cc(Br)c(-c2ccnc3[nH]ccc23)s1 [GSK1581427] | 38 |
| Cc1ccc2c(-c3ccncc3)c(-c3ccc(F)cc3)nn2c1.Cl [GW461484] | 29 |
| CC(C)N1C(=O)Cc2cc(Nc3ncc(C(F)(F)F)c(NCc4cccc(S(C)(=O)=O)c4)n3)ccc21 | 8 |
| CN(C)CC(O)COc1ccc(Nc2nccc(-c3cnn4nc(N5CCOCC5)ccc34)n2)cc1 (stereo not drawn) [GW767488] | 17 |
| COc1ccc(C[C@@H](CN)NC(=O)c2cc(Br)c(-c3ccnc4[nH]ccc34)s2)cc1.Cl.Cl [GSK1389063] | 78 |
| C[C@@H](Oc1cc(-c2cnn(C3CCNCC3)c2)cnc1N)c1c(Cl)ccc(F)c1Cl | 12 |
| CCN(CC)CCCCNc1ncc2cc(-c3c(Cl)cccc3Cl)c(NC(=O)NC(C)(C)C)nc2n1 | 18 |
| C[C@H]1Oc2cc(cnc2N)-c2c(nn(C)c2C#N)CN(C)C(=O)c2ccc(F)cc21 | 8 |
| CCN(CC)CCOc1ccc(Nc2ncc3cc(-c4c(Cl)cccc4Cl)c(=O)n(C)c3n2)cc1 [SB-601273] | 82 |
| Cl.Cl.NC[C@H](Cc1ccc(C(F)(F)F)cc1)NC(=O)c1cc(Br)c(-c2ccnc3[nH]ccc23)s1 [GSK1487252] | 37 |
| C[C@@H]1CCN(C(=O)CC#N)C[C@@H]1N(C)c1ncnc2[nH]ccc12 | 0 |
| Cc1n[nH]c2ccc(-c3cc(OC[C@@H](N)Cc4ccccc4)cnc3-c3ccoc3)cc12.O=C(O)C(F)(F)F.O=C(O)C(F)(F)F [GSK507358] | 88 |
| CN(C)CCOc1ccc(-c2cc(-c3c[nH]nc3-c3ccccn3)ccn2)cc1 [GW835314] | 0 |
| CCn1c(-c2nonc2N)nc2c(C#CC(C)(C)O)nc(OCCN)cc21.Cl.Cl [GSK902056] | 11 |
| Nc1nc(Nc2ccccc2)cc(-c2ccc3c(N)n[nH]c3c2)n1 [GSK2225749] | 27 |
| Cc1ccc(-n2nc(C(C)(C)C)cc2NC(=O)Nc2ccc(OCCN3CCOCC3)c3ccccc23)cc1 [GW839464] | 0 |
| Cc1cc(C(=O)Nc2ccc(Oc3ccc4nc(NC(=O)C5CC5)cn4n3)cc2)nn1-c1ccccc1 | 0 |
| O=C(NCCCN1CCOC1=O)c1cnc(NCc2cc(Cl)ccc2Cl)nc1NC1CCCC1 | 9 |
| CC(C)Nc1cc(-c2ccc3c(N)n[nH]c3c2)nc(N)n1 [GSK2221681] | 34 |
| CNC(=O)c1ccccc1Sc1ccc2c(/C=C/c3ccccn3)n[nH]c2c1 | 9 |
| NC(=O)c1cc(-c2ccccc2)cc2c(C3CCNCC3)c[nH]c12 [GSK301362] | 30 |
| Cl.Cl.Nc1nc(-c2ccc3c(N)n[nH]c3c2)cc(N2CCCC(NC(=O)c3ccccc3)C2)n1 (stereo not drawn) [GSK2286775] | 6 |
| Cl.Oc1cc(-c2nc(-c3ccccc3)[nH]c2-c2ccncc2)ccc1Cl [SB-386023] | 0 |
| Cc1cc2cn[nH]c2cc1-c1cccc2c(N)c(C(N)=O)nnc12 | 24 |
| Cc1occc1-c1nc(N)c(OC[C@@H](N)Cc2c[nH]c3ccccc23)cc1-c1cc2c(C)n[nH]c2cn1 [GSK1660450] | 97.8 |
| C=CC(=O)Nc1cc2c(Nc3ccc(F)c(Cl)c3)ncnc2cc1OCCCN1CCOCC1 [GW781483] | 0 |
